This is a sample that favours compounds with a hit; in the whole collection about 6.5% have one here.
DPM-DC inhibit: S. pneumoniae DPM-DC inhibitors, primary screen, biochemical, PK/LDH-coupled NADH fluorescence; diphosphomevalonate decarboxylase (Streptococcus pneumoniae D39); purified DPM-DC; AID 556, 2006; calls only at 10 µM; 0.49% of 65,000 active;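 active = the 320 compounds with the highest percent inhibition in the single-dose primary screen, excluding strongly autofluorescent ones, cut at about 32% in these data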;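 note: kinetic rate of NADH fluorescence loss reporting ADP formed by the decarboxylase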
Spn MK inh: S. pneumoniae MK inhibitors, primary screen, biochemical, PK/LDH-coupled NADH absorbance. mevalonate kinase [Streptococcus pneumoniae D39]. inhibition, % at 10 µM. purified MK, PK/LDH-coupled NADH absorbance 340 nm. AID 555, 2006. 0.48% of 65,000 active;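 active = ranked among the strongest by inhibition in the single 10 µM screen, a fixed top-ranked set picked for dose follow-up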
Abs 340nm: compound light absorbance at 340 nm, profiling panel, artefact control, biochemical, MLSMR library, data from PS, PMK, MK assays | compound absorbance at 340 nm, fold over control | fold change at 10 µM | 65,000 tested, under 10 active | AID 708, 2007;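 active = at 10 µM dose, initial 340 nm absorbance at least 2 fold that of control wells; inactive = change under 2 fold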;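 note: initial absorbance extrapolated from kinetic A340 decline of NADH oxidation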
NADH enzymes: inhibitors of PK/LDH coupling enzymes, profiling panel, artefact control, biochemical, MLSMR library; coupled PK/LDH NADH assays, four targets; 0.02% of 65,000 active; AID 774, 2007; IC50, µM (series often up to 10 µM), for the others: at the top dose inhibition;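 active = single-dose screening hits from any of four coupled enzyme assays that gave an IC50 when retested across doses; inconclusive = no clear call, values can overlap the other calls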;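 note: the DPM-DC format reads NADH fluorescence rather than 340 nm absorbance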
Spn PMK inh: S. pneumoniae PMK inhibitors, primary screen, biochemical, mevalonate pathway, pilot trial included; 0.49% of 65,000 active; purified PMK, PK/LDH-coupled NADH absorbance 340 nm; AID 539, 2006; inhibition, % at 10 µM; phosphomevalonate kinase (Streptococcus pneumoniae D39);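 active = top-ranked compounds by inhibition in the single 10 µM screen, taking a fixed number of the strongest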;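 note: 0% = full reaction with DMSO carrier and 100% = background rate without enzyme reaction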
Fluor 339 460: intrinsic fluorescence of library compounds, ex339/em460 – biochemical, MLSMR library, data from DPM-DC assay, artefact control, profiling panel. AID 709, 2007. compound autofluorescence, ex339/em460 nm, NADH buffer; hits give high values; 1 = no-compound wells, NADH background. 5.5% of 65,000 active. fluorescence fold increase at 10 µM;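 active = at 10 µM, mean starting fluorescence two-fold or more over control wells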;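 note: signal is the first read of a kinetic run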
* hit, by the source's call; i = inactive; ? = inconclusive; . = not tested or not shown; + = active, no number.

SMILES	DPM-DC inhibit	Spn MK inh	Abs 340nm	NADH enzymes	Spn PMK inh	Fluor 339 460
Cn1c(C(=O)N2CCCc3ccccc32)cc2c(=O)n3ccccc3nc21	i	14	1.1	15%	16	2.6*
Cc1ccc(N(C(C)C(=O)N2CCCCC2)S(C)(=O)=O)cc1C (configuration not stated)	i	0	1	0%	1	1.1
CCN(CC)c1ccc2cc(C(=O)Nc3ccc(-n4cnnn4)c(OC)c3)c(=O)oc2c1	i	9	1.1	8%	0	1.6
CC(=O)Nc1ccc2nc(-c3ccccn3)[nH]c2c1	.	4	1.1	8%	12	3.7*
COc1cccc(Oc2coc3c(CN4CCOCC4)c(O)ccc3c2=O)c1	.	8	1.1	9%	10	3.9*
Cc1cc(C)n2nc(SCc3cc(=O)n4ccccc4n3)nc2n1	i	3	1	4%	22	1.6
COc1ccc(OC)c(S(=O)(=O)N2CCCc3ccccc32)c1	i	0	1	0%	0	1.1
O=C(Nc1ccc2nn(-c3ccccc3)nc2c1)c1ccc2c(c1)OCO2	i	0	1.2	5%	2	2.6*
O=c1cc(-c2ccccc2)[nH]n1-c1nc2ccccc2s1	i	3	1.1	6%	16	1.1
CS(=O)(=O)N1CCCC(C(=O)NCCc2ccccc2)C1 (configuration not stated)	i	7	1	3%	1	1.1
O=c1c2ccccc2nc2n1CCCCC2	i	7	1	5%	8	1
Cc1cc(NCCN2CCCCC2)n2c(nc3ccccc32)c1C#N	.	4	0.99	2%	0	2.7*
Cc1c(NC(=O)COC(=O)c2cc3c4ccccc4n(C)c3s2)c(=O)n(-c2ccccc2)n1C	i	2	1.2	11%	6	3.2*
COc1nc(-c2ccccc2)ccc1-c1noc(-c2ccccc2)n1	i	1	1.1	2%	6	1.8
Cc1cc(N2CCN(c3ccccc3F)CC2)nc2cc(O)ccc12	i	7	1.1	5%	7	3.1*
COCC(=O)N(Cc1cc2cc(OC)ccc2[nH]c1=O)c1ccccc1OC	i	8	1	9%	0	2.6*
CCOC(=O)C1=C(C)NC(=O)NC1c1cc(Br)c(O)c(OC)c1 (configuration not stated)	i	10	1	13%	8	0.78
Cc1cc(OCC(=O)NCCO)cc(C)c1Cl	i	6	0.99	4%	26*	1.1
CCc1nc(NCC(C)C)c(C#N)c2c1COC(C)(C)C2	.	0	1	4%	7	2.1*
Fc1ccc2c(c1)[C@H]1OCC[C@H]1[C@@H](c1ccco1)N2	i	10	1	12%	2	2.7*
Cc1ccc(-n2nc(C)c3c(C)c(CCC(=O)NCc4ccco4)c(C)nc32)cc1	.	1	1.1	6%	10	2.2*
Cn1nc(-c2ccc(Cl)cc2)c2cc(C(=O)N3CCOCC3)sc21	i	6	1.1	11%	21	1.3
Cc1nnc2sc(-c3ccc(NC(=O)c4cccnc4)cc3)nn12	i	18	1.1	10%	11	1.1
COc1ccc2c(c1)CCc1c(C(=O)Nc3ccn(Cc4ccc(C)cc4)n3)noc1-2	i	0	1	4%	13	1.2
COc1ccc2[nH]c(=O)c(-c3noc(-c4ccccc4)n3)cc2c1	.	7	1	4%	0	3.6*
SMILES	DPM-DC inhibit	Spn MK inh	Abs 340nm	NADH enzymes	Spn PMK inh	Fluor 339 460
O=c1c[n+]([O-])c2ccccc2n1OCc1c(F)cccc1F	i	8	1.1	6%	12*	1.3
COc1ccc(N(C(=O)Cn2nnc3ccccc32)C(C(=O)NCc2ccco2)c2ccc(C)o2)cc1 (configuration not stated)	i	10	1	6%	9	1.1
O=C(O)C1C2C=CC(C2)C1C(=O)NCCc1cccc(Cl)c1 (configuration not stated)	i	6	1.1	5%	9	1.1
COC(=O)c1ccccc1NC(=O)c1cc2ncc(Br)cn2n1	i	13	1.1	10%	5	2.1*
COc1ccc2[nH]c(=O)c(CN(CC3CCCO3)C(=O)Nc3ccccc3OC)cc2c1 (configuration not stated)	i	10	1.1	14%	10	2.5*
CCNc1ccc2c(Cl)cc(=O)oc2c1	.	i	1	1%	0	2.9*
COCCCn1c(SCC(=O)NCc2ccco2)nc2sc3c(c2c1=O)CCC3	i	66*	1.1	22%	1	1.1
Cc1ccc2nc(NC(=O)c3cccs3)sc2c1	i	0	1.1	3%	0	1.5
Cc1cccn2c(=O)c3cc(C(=O)N4CCN(c5ccccc5)CC4)n(C)c3nc12	.	0	1.1	1%	2	5*
CCOc1ccc(-c2nnc(NC(=O)c3ccc(OCC(C)C)c(OC)c3)o2)cc1	.	0	1	7%	14	4.9*
COc1ccccc1N1CCN(C(=O)c2ccc(S(=O)(=O)N3CCCCCC3)cc2)CC1	i	8	0.97	5%	10	1.1
CC1CCCCC1NC(=O)c1ccc2c(c1)[nH]c(=O)n2C1CCCC1 (configuration not stated)	i	0	0.99	3%	9	1
Cn1c(=O)c2nc(-c3ccc(Cl)cc3Cl)oc2c2ccccc21	.	6	1.1	4%	1	2*
CCOc1ccc(OCC)c(NC(=O)CN2CCN(C(=O)c3ccco3)CC2)c1	i	20	0.99	2%	0	1.1
COc1ccc2cc3cc(C(=O)Nc4ccc5c(c4)OCO5)oc3nc2c1	i	0	1.1	7%	21	1.3
O=C1CCN2C=Nc3cccc4ccc1c2c34	.	0	1.1	3%	5	3.2*
CN1c2cccc3cccc(c23)N(C)C1(C)C	.	0	1.1	9%	18	3.7*
O=C1NCCCC1C(=O)N1CCN(C(c2ccccc2)c2ccccc2)CC1 (configuration not stated)	i	5	1	7%	13	0.86
CCOC(=O)c1[nH]c2ccccc2c1NC(=O)CC(C)(C)C	i	4	1.1	8%	3	1.7
CCOC(=O)c1c(NC(=O)c2cccs2)sc2c1CCCC2	.	14	1.1	17%	19	2.3*
CCOC(=O)C1=C(O)C(=O)N(c2ccc(S(N)(=O)=O)cc2)C1c1ccc(OC)cc1 (configuration not stated)	i	21	1.1	27%	35*	2.1*
CCOC(=O)C1CCCN(CC(=O)Nc2c(C(=O)OC)[nH]c3ccc(C)cc23)C1 (configuration not stated)	i	12	1.1	12%	12	2.6*
COCCNS(=O)(=O)c1ccc(SC)cc1	i	1	1.1	3%	9	1.2

Bioassay records deposited in PubChem by SRMLSC.
